# Compound activity deposited in PubChem BioAssay by The Scripps Research Institute Molecular Screening Center.
# PAFAH1B3 FP inh – inhibitors of human PAFAH1B3 | recombinant PAFAH1B3, FP-rhodamine probe, fluorescence polarization | inhibition, % at 3.39 µM | hit rate 0.28% among 340,000 | AID 492972;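 active = inhibition above the screen-wide average of all tested compounds plus 3 SD, cut at about 25% in these data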;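 also: 0% = enzyme with DMSO only and 100% = wells lacking PAFAH1B3 protein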
# PP5 primary – inhibitors of human protein phosphatase 5 (PP5) | P53041 | purified PP5c, OMFP substrate fluorescence | inhibition, % at 6.7 µM | hit rate 0.18% among 320,000 | AID 1987;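 active = inhibition above the campaign's mean inhibition across all tested compounds plus 3 SD, cut at about 9.5% in these data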;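 also: 0% = DMSO only and 100% = 100 µM cantharidin control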
# PP1 counter – counter-screen for PP5 inhibitors: inhibitors of human PP1-alpha. purified PP1alpha, OMFP fluorescence. hit rate 0.9% among 320,000. inhibition, % at 6.7 µM. P62136;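 active = inhibition above the mean inhibition of all tested compounds plus 3 SD, computed separately for each screening campaign, cut at about 15% in these data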
# pPAFAH FP inh – inhibitors of human plasma PAF acetylhydrolase (pPAFAH). Q13093. recombinant pPAFAH, FP-rhodamine probe fluorescence polarization. inhibition, % at 3.39 µM. hit rate 1.5% among 330,000. AID 463082;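 active = inhibition above the mean inhibition across the screen plus 3 SD, cut at about 25% in these data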;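 also: inhibitors block binding of the rhodamine activity-based probe so polarization drops; 0% = enzyme with DMSO and 100% = wells lacking pPAFAH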
# Target sequence (Q13093 whole entry, looked up): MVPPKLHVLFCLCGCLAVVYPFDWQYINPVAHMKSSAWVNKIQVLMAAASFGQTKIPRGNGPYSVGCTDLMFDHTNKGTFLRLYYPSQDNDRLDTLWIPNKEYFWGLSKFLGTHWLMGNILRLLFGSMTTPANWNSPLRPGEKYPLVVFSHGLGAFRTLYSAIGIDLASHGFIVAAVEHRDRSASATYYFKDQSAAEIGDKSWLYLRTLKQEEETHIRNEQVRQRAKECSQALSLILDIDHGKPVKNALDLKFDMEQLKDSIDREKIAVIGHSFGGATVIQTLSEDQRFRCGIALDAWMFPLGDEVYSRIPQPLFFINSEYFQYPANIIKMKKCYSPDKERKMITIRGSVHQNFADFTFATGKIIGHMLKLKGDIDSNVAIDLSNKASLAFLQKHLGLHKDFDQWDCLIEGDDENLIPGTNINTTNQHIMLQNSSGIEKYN
# PAFAH1B2 inh – inhibitors of human PAFAH1B2. P68402. recombinant PAFAH1B2, FP-rhodamine activity probe, fluorescence polarization. inhibition, % at 3.39 µM. hit rate 1.2% among 340,000. AID 492953;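 active = inhibition above the mean of all tested compounds plus 3 SD, cut at about 24% in these data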;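 also: 0% = enzyme with DMSO and 100% = wells lacking PAFAH1B2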
# PAFAH2 FP inh – inhibitors of human PAFAH2; inhibition, % at 3.39 µM; hit rate 0.99% among 340,000; recombinant PAFAH2, FP-rhodamine activity probe, fluorescence polarization; Q99487;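 active = inhibition above the mean over all tested compounds plus 3 SD, cut at about 30% in these data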;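 also: inhibitors block probe labeling of enzyme so polarization drops; 0% = enzyme with DMSO and 100% = wells lacking PAFAH2 protein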
# * = called active by the depositor; / = no result given; ! = a repeat was not active. Shown are actives, neighbours in structure and some others; about 3.4% of the full set was active somewhere.
SMILES,PAFAH1B3 FP inh,PP5 primary,PP1 counter,pPAFAH FP inh,PAFAH1B2 inh,PAFAH2 FP inh
COc1ccc(-c2csc(NC(=O)c3nc(-c4ccccc4)oc3C)n2)cc1,-2,3,4,4,-2,-1
O=C(NCCC1=CCCCC1)C1CCCN(S(=O)(=O)c2ccccc2)C1 (stereo not drawn),4,-1,-4,9,27*,4
COc1ccc2nc(-c3ccco3)c(-c3ccco3)nc2c1,33*,2,6,47*,26*,56*
O=c1nc(/C=C/c2cc([N+](=O)[O-])ccc2Cl)cc(C(F)(F)F)[nH]1,2,3,5,3,6,7
CCCCCCC[C@@H](C/C=C/CCC(=O)N(C)C/C(=C/Cl)C/C(=C\C(=O)N1CC(OC)=CC1=O)OC)OC,7,/,/,28*,3,8
N#C/C(=C\c1cc(Cl)c(OCc2ccc(Cl)cc2)c(Cl)c1)C(N)=O,/,2,3,10,/,/
CCCCCOC(=O)C1=C(C)N(C)C(=O)NC1c1cc(Br)c(O)c(OC)c1 (stereo not drawn),8,3,3,5,9,5
O=C(NCc1ccccc1)c1cccc(COc2cc(Cl)ccc2Cl)c1,2,1,2,-6,8,-15
Cc1ccc(NC(=S)N(Cc2ccc(Cl)cc2)Cc2ccc(C(=O)O)cc2)cc1Cl,1,6,17*,-6,-3,1
O=C(CCS(=O)(=O)c1ccc2c(c1)NC(=O)CS2)NCCc1ccc(Cl)cc1,6,4,-3,5,26*,1
COc1ccccc1N1CCN(C(=O)c2cccc(C(=O)N3CCN(c4ccccc4OC)CC3)c2)CC1,5,-1,-5,3,1,-4
Cc1c(C)c2ccc(OCC(=O)NCCc3c[nH]c4ccccc34)c(C)c2oc1=O,-4,2,3,2,3,0
CCNc1nc(CN2CCOCC2)nc2sc3c(c12)CCC3,0,1,1,-1,2,12
CC1CCCCC1NC(=O)CSc1nnc(COc2ccc(Cl)cc2)o1 (stereo not drawn),10,1,3,-1,29*,-13
CC1(O)C(=O)C=C2C=C(C3CC3)OC=C2C1=O (stereo not drawn),/,3,0,9,/,/
N#Cc1c(Nc2ccccc2)sc(C(=O)C2CC2)c1N,6,3,4,8,28*,1
O=C(CSc1nc(=O)n2cc(Cl)ccc2n1)Nc1ccc2c(c1)OCCO2,-4,-1,-9,16,-2,1
O=C(CSc1n[nH]c(-c2ccc(S(=O)(=O)N3CCCCC3)cc2)n1)Nc1nccs1,2,0,3,17,39*,6
O=C(N/N=C/c1ccccn1)C(=O)N1CCCCCC1,10,2,3,0,-2,2
O=C(c1ccc(OCCN2CCCCC2)cc1)c1c(-c2ccc(O)cc2)sc2cc(O)ccc12,6,3,16*!,19,2,-4
O=C(NCC(c1ccco1)N1CCCCC1)c1ccc(S(=O)(=O)Nc2ccccc2)cc1 (stereo not drawn),2,2,-6,30*,1,0
O=C(N/N=C/c1cccnc1)c1cc(-c2ccc(Cl)cc2)nc2ccccc12,-3,4,-2,-1,-3,-9
COc1ccc(Cl)cc1NC(=O)c1nnn(CC(=O)Nc2ccc(OC)c(OC)c2)c1N,2,0,-1,4,0,5
O=C1N[C@@H](Cc2ccccc2)COC(=O)[C@@H](Cc2ccc(F)cc2)C/C=C\C[C@@H]1CC(=O)N(CCO)Cc1ccccc1,-2,/,/,9,41*,1
O=C(O)COc1ccccc1/C=C1\C(=O)Nc2ccc(Br)cc21,4,1,0,5,12,-4
SMILES,PAFAH1B3 FP inh,PP5 primary,PP1 counter,pPAFAH FP inh,PAFAH1B2 inh,PAFAH2 FP inh
COc1ccc(-c2cc(C)no2)cc1S(=O)(=O)Nc1cccc(C)c1,6,2,-3,30*,-1,0
CCC1COC(c2cccn2Cc2ccc(Cl)cc2)=N1 (stereo not drawn),1,1,-2,28*,2,4
Cc1noc(C)c1S(=O)(=O)N1CCC2(CC1)OCCO2,5,1,1,4,2,1
NNC(=O)c1nn(-c2ccccc2)cc1O,/,0,6,31*,/,/
O=C(COc1ccc(Cl)cc1)c1ccc(O)cc1O,3,2,3,-2,27*,-8
O=C(CCn1nnc2ccccc21)Nc1nnc(-c2ccccc2F)s1,2,3,17*,5,0,-1
